MCL1-BIM inh – MCL1-BIM-BH3 interaction inhibition (human). AID 2057. actives 0.68% (n = 320,000). inhibition, % at 10.9 µM. GST-MCL1 / FITC-Bim-BH3 fluorescence polarization;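 active = inhibition above the mean inhibition of all tested compounds plus 3 SD, set per campaign, cut at about 40% in these data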;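 note: 0% = DMSO wells and 100% = unlabeled Bim-BH3 peptide control; higher means more loss of mP so more displacement of Bim peptide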
Target sequence (Q07820 whole entry, looked up): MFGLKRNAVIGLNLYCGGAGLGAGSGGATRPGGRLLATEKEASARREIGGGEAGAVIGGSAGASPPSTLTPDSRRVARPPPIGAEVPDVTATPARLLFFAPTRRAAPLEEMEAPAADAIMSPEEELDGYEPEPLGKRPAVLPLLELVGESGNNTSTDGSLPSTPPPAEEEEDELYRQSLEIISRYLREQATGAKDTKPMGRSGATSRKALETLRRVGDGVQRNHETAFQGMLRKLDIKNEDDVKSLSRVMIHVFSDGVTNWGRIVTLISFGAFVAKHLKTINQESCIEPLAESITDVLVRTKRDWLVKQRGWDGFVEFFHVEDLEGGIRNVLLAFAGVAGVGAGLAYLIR
Mcl1 Noxa PPI – disrupts binding of human Mcl-1 to Noxa peptide; TR-FRET Mcl-1/Noxa peptide binding, 2 h; inhibition, % at 21.7 µM; actives 1.5% (n = 220,000);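 active = compounds that cut the protein-peptide binding signal by more than 50% relative to plate controls in a single-dose test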;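 note: His-tagged Mcl-1 with rhodamine Noxa BH3 peptide and terbium anti-His antibody; 0% = Mcl-1 plus Noxa peptide wells and 100% = peptide-only wells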
Mcl1-Bid inh – disrupts binding of human Mcl-1 to Bid peptide. Q07820. TR-FRET Mcl-1/Bid-Dy647 peptide binding, 1536-well. inhibition, % at 21.7 µM. actives 0.97% (n = 220,000);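 active = compounds that cut the binding signal by more than half at the single screening dose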;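 note: His-tagged Mcl-1 with europium anti-His antibody binding Bid BH3 peptide; 0% = Mcl-1 plus peptide wells and 100% = peptide-only wells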
Bcl-xL primary – Bcl-xL (human) inhibition. inhibition, % at 10.9 µM. actives 0.7% (n = 320,000). GST-Bcl-xL / FITC-Bim BH3 peptide fluorescence polarization;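 active = inhibition above the mean of all tested compounds plus 3 SD, cutoff set per campaign, cut at about 30% in these data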;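 note: 0% = DMSO wells and 100% = unlabeled Bim-BH3 peptide competitor; inhibitors lower millipolarization by displacing the labeled peptide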
Target sequence (Q07817 whole entry, looked up): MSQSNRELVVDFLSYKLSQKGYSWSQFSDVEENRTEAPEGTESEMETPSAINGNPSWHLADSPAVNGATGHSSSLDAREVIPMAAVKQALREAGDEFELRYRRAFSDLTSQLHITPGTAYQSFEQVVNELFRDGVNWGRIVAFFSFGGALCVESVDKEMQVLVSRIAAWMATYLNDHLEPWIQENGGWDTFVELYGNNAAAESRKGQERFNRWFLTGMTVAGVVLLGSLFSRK
Bim-Mcl-1 – human Bim-Mcl-1 interaction inhibition; Bead-based flow cytometry, Bim peptide-Mcl-1 binding; inhibition, % at 10 µM; AID 1009; actives 0.1% (n = 190,000); in the data active = inhibition above about 40%;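 note: 0% = no compound tracer wells and 100% = peptide blocker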
GLD-1 RNA inh – GLD-1-TGE RNA interaction inhibition (C. elegans); actives 0.44% (n = 320,000); purified GLD-1 + fluorescein TGE RNA, fluorescence polarization; inhibition, % at 5.96 µM;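 active = percent inhibition above a per-plate cutoff, the plate mean of test compounds plus 3 SD, cut at about 30% in these data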;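 note: 0% = DMSO wells with GLD-1 and probe and 100% = wells lacking GLD-1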
* hit, by the source's call; nt = no result given. This is a sample that favours compounds with a hit; in the whole collection about 2.3% have one here.

SMILES	MCL1-BIM inh	Mcl1 Noxa PPI	Mcl1-Bid inh	Bcl-xL primary	Bim-Mcl-1	GLD-1 RNA inh
N#C/C(=C\c1cccnc1)C(=O)Nc1ccccc1[N+](=O)[O-]	36	nt	nt	34*	nt	24
CC(CCc1ccccc1)N1CCN(C)CC1 (centres undefined)	2	nt	nt	-1	nt	-12
Cc1nc2ccccc2n1C(=O)c1ccccc1[N+](=O)[O-]	-8	-1	52*	-5	-4	-5
CC(NC(=O)c1ccco1)c1nc(-c2ccc(Cl)cc2)no1 (centres undefined)	2	nt	nt	-2	nt	-3
COCC(=O)N1CCC(Oc2ccc(C(=O)NC3Cc4ccccc4C3)cc2)CC1	-2	nt	nt	2	nt	3
N#Cc1cc2ccccc2nc1SCC(=O)Nc1ccc(S(=O)(=O)N2CCCC2)cc1	-26	-75	-36	-12	-1	45*
CC(C)(C)OC(=O)NCCCC1=CC2=CC(=O)C(C)(OC(=O)c3ccc(Cl)nc3)C(=O)C2=CO1 (centres undefined)	85*	nt	nt	80*	nt	93*
CCNc1ccc(Br)cc(C(=O)/C=C/c2ccc(Cl)cc2)c1=O	-80	82*	20	-24	5	4
CC1Sc2ccc(S(=O)(=O)CCC(=O)N3CCN(c4cccc(Cl)c4)CC3)cc2NC1=O (centres undefined)	2	nt	nt	3	nt	-5
O=C(CSc1nc(=O)[nH]c2c1CCCC2)Nc1ccc(F)cc1F	0	nt	nt	4	nt	3
CC(C)CN1C(=O)c2ccc(NC(=O)c3cccs3)cc2C1=O	7	20	-12	1	-4	8
CN(C)c1ccc2c3c(cccc13)C(=O)N(c1ccccc1)C2=O	77*	1	-14	81*	-2	69*
COc1cc(C2CC(=O)N3CN(c4ccccc4C)CSC3=C2C#N)cc(OC)c1OC (centres undefined)	-4	17	-21	-5	-4	-1
Cc1ccc(C(=O)OCC(=O)Nc2ccc3c(c2)OCO3)cc1S(=O)(=O)N1CCOCC1	-5	11	-44	2	-3	3
COc1ccc(N=C2NC(=O)/C(=C\C=C\c3ccco3)S2)cc1	nt	82*	-36	nt	6	nt
CCN(c1ccc(NC(=O)CCNC(=O)c2ccco2)cc1)C(C)C	22	75*	-60	2	-5	4
COC(=O)Sc1nc(N2CCOCC2)c2c(c1C#N)CC(C)(C)OC2	3	14	-10	7	-12	0
COC(=O)c1ccc(CSc2ncnc3sc(C)c(C)c23)o1	20	14	59*	11	-2	8
CC1CN(C(=O)COC(=O)c2ccc3ncsc3c2)CC(C)O1 (centres undefined)	nt	nt	nt	nt	nt	-2
COc1ccc(CNC(=O)CNC(=O)N2CC(=O)Nc3ccccc32)cc1	4	nt	nt	7	nt	3
Cc1ccc(NC(=O)CCC(=O)c2cccs2)cc1	2	12	-10	6	-5	4
O=C(O)/C=C/C(=O)Nc1ccc(N2CCOCC2)nc1N1CCOCC1	31	36	-13	39*	nt	29
CC(C)(C)C(=O)Nc1ccc(S(=O)(=O)N2CCC(c3nc4ccccc4[nH]3)CC2)cc1	-4	nt	nt	1	nt	5
COc1cc2c(cc1OC)C(c1ccccc1C)CC(=O)N2 (centres undefined)	-1	nt	nt	6	nt	-5
Oc1[nH]c(=S)sc1/C=C1\C(c2ccccc2)=Nc2ccccc21	-73	81*	-3	-41	-6	-121
SMILES	MCL1-BIM inh	Mcl1 Noxa PPI	Mcl1-Bid inh	Bcl-xL primary	Bim-Mcl-1	GLD-1 RNA inh
CC(=O)OCC[C@H](NS(=O)(=O)OCC(Cl)(Cl)Cl)c1ccccc1	5	nt	nt	8	nt	1
COc1ccccc1CNC(=O)CN1C(=O)NC2(CCCc3ccccc32)C1=O (centres undefined)	1	nt	nt	3	nt	-1
O=C(NCc1ccc(/C=c2\sc3n(c2=O)CCN=3)o1)C(=O)Nc1ccccc1	26	56*	-51	12	1	1
Cc1[nH]c(=S)c(C#N)c(-c2ccccc2)c1C(=O)Nc1ccccc1	-11	-14	-58	-3	nt	-11
Nc1sc2c(c1C(=O)NC1CCS(=O)(=O)C1)CCC2 (centres undefined)	26	36	-49	32*	1	-3
C=CCn1c(SCC(=O)c2[nH]c(C)c(C(=O)OC)c2C)nc2scc(-c3ccc(OC)c(OC)c3)c2c1=O	-1	53*	65*	1	-5	2
COc1cc(/C=N/NC(=O)c2ccc(CSc3nc4ccccc4[nH]3)cc2)ccc1O	-15	62*	-46	-6	-1	3
Cc1cccc(N=C2NC(=O)/C(=C/C=C/c3ccco3)S2)c1	-16	106*	31	-10	-5	-6
CSc1nc2ccc(NC(=O)NC(=O)c3c(F)cccc3F)cc2s1	-5	-10	-13	0	nt	-6
CC(C)CCNC(=O)c1csc2c1CCCCC2	4	17	64*	4	-1	-1
Cc1ccc(/C=C2\Oc3c(ccc(O)c3CN3CCN(CCO)CC3)C2=O)cc1	37	7	-10	48*	0	-2
CCCNC(=O)NC(=O)CN1C(=O)NC(C)(c2ccc3ccccc3c2)C1=O (centres undefined)	-13	nt	nt	-6	nt	2
O=C(CSc1ccccc1)NCC(c1ccco1)N1CCCCC1 (centres undefined)	-4	nt	nt	-3	nt	3
O=C(c1ccccc1)c1ccc2nc(N3CCN(C(=O)c4ccco4)CC3)c3nncn3c2c1	8	56*	6	7	0	1
O=C1C=C(O)c2cccc(O)c2C1=O	13	60*	-78	12	nt	8
CCCCc1nc2ccccc2c(NC(=O)CN(CC)CC)c1CCC	6	20	51*	3	-45	0
COC(CNC(=O)c1ccc2nc(-c3cccs3)c(-c3cccs3)nc2c1)OC	-9	-22	94*	6	-1	5
CCOC(=O)c1c(C)oc2c1c(CN1CCN(CCO)CC1)c(O)c1ccccc12	nt	95*	56*	nt	0	nt
COc1ccc(-c2nc(-n3c(C)c(C(C)=O)c(C(C)=O)c3C)sc2C)cc1	2	12	98*	4	-2	-1
COc1cccc2cc(C(=O)NNC(=O)c3ccc(Br)cc3)c(=O)oc12	2	64*	28	-4	1	6
CC(C)(C)OC(=O)NCCCC1=CC2=CC(=O)C(C)(O)C(=O)C2=CO1 (centres undefined)	37	nt	nt	34*	nt	26
S=C(NNc1ccnc2cc(Cl)ccc12)Nc1ccccc1Cl	-1	62*	-35	5	-3	-5
O=C(Nc1nc2ccccc2[nH]1)NC1CCCCC1	3	nt	nt	3	nt	-2
CCOc1ccc(CCNC(=O)COC(=O)C2CC2)cc1OCC	2	nt	nt	1	nt	3
CC(C)(C)N1C(=O)Cc2c1nc(N)c1c(N)nc(N3CCCCC3CO)c(C#N)c21 (centres undefined)	56*	47	-10	30	2	12
COc1cccc(OC)c1C(=O)N1CCN(Cc2ccncc2)CC1	-2	2	71*	-1	-6	-2
O=[N+]([O-])c1cc(-c2ccc(/C=N/c3nc4ccccn4c3-c3ccco3)o2)ccc1Cl	30	65*	65*	25	1	26
